Laboratory results reported in PubChem BioAssay (NCI).
Compounds without any hit were thinned out: in the full panel of roughly 83,000, 20% have a hit.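 Assay: single dose, 48 h. Readout: percent growth (0 = no net growth; negative = cell death). Active: <10.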 Activity calls are given as the source filed them.

The compounds below were run on MDA-MB-468 breast (assay: NCI-60 one-dose screen, 48 h (100 = growth as untreated, 0 = no growth, -100 = all killed)). Details: 10 µM unless noted.

Row | SMILES | growth
1 | COC(=O)CCCNc1c(-c2c(O)c(O)cc3c(O)c(-c4c(C)cc5c(-c6nc7ccccn7c6NCCCC(=O)OC)c(O)c(O)cc5c4O)c(C)cc23)nc2ccccn12 | 26.9% (inactive)
2 | Nc1nc(N)c2c(n1)NC(c1ccc(C(F)(F)F)cc1)CC(c1ccc(Nc3nc(NCCO)nc(Nc4ccc(Cl)cc4)n3)cc1)=N2 (stereo not given) | -84.7% (active)
3 | N#CC1=C(c2ccc(Br)cc2)NC(SCC(=O)c2ccc(Br)cc2)NC1=O (stereo not given) | 113% (inactive)
4 | Cc1c(C(=O)/C=C/c2ccc(Cl)cc2)nnn1-c1ccc2oc(=O)ccc2c1 | 85.9% (inactive)
5 | C=CCCCCCCCCCOC(C)=O | 105% (inactive)
